Among all 2,300 compounds or so, about 550 (24%) were called active. No rule for the calls is given here. The list is a sample of the results. Measured potencies and affinities stand elsewhere.
assay: Vero E6 cell cytotoxicity, dose response, cytotoxicity control for non-replicating M. tuberculosis project, secondary assay (AID 492998); details: series mostly up to 20 µM; viability: at the top concentration;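 also: 100% = vehicle-treated cells and 0% = background wells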

SMILES | viability
Cc1cc(NC(=O)c2cc([N+](=O)[O-])cc([N+](=O)[O-])c2)no1 | 99.3% (inactive)
CC(NC(=O)COc1ccc(-c2ccccc2)cc1)C1CCCO1 (stereo unspecified) | 102% (inactive)
COc1ccc(C(=O)NNC2=C(C(=O)C(F)(F)F)CCC2)cc1 | 79.2% (inactive)
CCCCNC(=O)COC(=O)c1cc(F)c(F)cc1Cl | 105% (inactive)
Clc1ccc(OCCCNCc2ccccc2)c2ccccc12 | 75.4% (inactive)
COc1cc(CNC2CCCC2)cc(Cl)c1OCc1ccc(F)cc1 | 72.3% (inactive)
O=C(Cc1c(F)cccc1Cl)Nc1ncc([N+](=O)[O-])s1 | 89.8% (inactive)
Cc1nc(C)c(/C(O)=C/c2nc3ccccc3oc2=O)s1 | 85.2% (inactive)
Cc1cccc2c(CC(=O)O)noc12 | 94.5% (inactive)
CC(C)(C)c1cc(CN2CCC(O)CC2)cc(C(C)(C)C)c1O | 114% (inactive)
Cc1ccc(-n2sc3ccccc3c2=O)cc1 | 88.5% (inactive)
Cc1ccnc(-n2sc3ccccc3c2=O)n1 | 82.7% (inactive)
Cn1c(=O)c(Oc2ccc(F)cc2)c(O)c2ccccc21 | 95% (inactive)
CSC1=N/C(=C\c2ccc3c(c2)OCO3)C(=O)S1 | 105% (inactive)
O=C(COC(=O)c1ccc(Br)o1)NCCCc1ccccc1 | 98.4% (inactive)
Cc1ccsc1C(=O)OCC(=O)Nc1nnc(-c2ccccc2)o1 | 110% (inactive)
Cc1ccc(NC(=O)CCSc2nnc(-c3ccco3)o2)cc1 | 103% (inactive)
Cc1ccccc1C(=O)Nc1nnc(-c2ccco2)o1 | 75.4% (inactive)
O=C(NC1CCCC1)c1cc(-c2cccs2)on1 | 101% (inactive)
O=C(Nc1nnc(C2=COCCO2)o1)c1ccc(Cc2ccccc2)cc1 | 98.7% (inactive)
O=C(Nc1ccc(Cl)cc1)C1CCCC1 | 98.3% (inactive)
O=C(O)c1ccc(-n2nc(C(F)(F)F)c3c2CCCC3)cc1 | 98.3% (inactive)
Brc1c(-c2ccc3c(c2)OCO3)nc2ncccn12 | 97.5% (inactive)
COc1ccc(CC(=O)OCC(=O)Nc2ccc(Br)cc2)cc1 | 96.7% (inactive)
CN1CCN(/N=C/c2ccc(-c3ccc([N+](=O)[O-])cc3Cl)o2)CC1 | 90.6% (inactive)

SMILES | viability
O=C(Nc1ccc2c(c1)CCC2)c1ccc(Br)o1 | 93.6% (inactive)
COC(=O)COc1cccc(NC(=O)c2cccc(C)c2)c1 | 99.5% (inactive)
CCCCN(C)C(=O)c1cc2cc3ccc(OC)cc3nc2s1 | 86.7% (inactive)
O=C(Nc1cccc([N+](=O)[O-])c1)C1COc2ccccc2O1 (stereo unspecified) | 93.8% (inactive)
O=C(N/N=C/c1ccc(OC(=O)c2ccco2)cc1)c1ccccn1 | 101% (inactive)
Cc1ccc(OC(=O)CCS(=O)(=O)c2ccc(C)cc2)cc1 | 101% (inactive)
CC1=NN(C(=O)c2ccc(Br)cc2)C(O)(c2ccccc2)C1 (stereo unspecified) | 81.5% (inactive)
CC1(c2nnc(-c3ccc(F)cc3)o2)CC(c2cccc(Cl)c2)=NO1 (stereo unspecified) | 97.2% (inactive)
COc1cccc(COC(=O)CCNC(=O)c2ccc(Br)cc2)c1OC | 98.2% (inactive)
CCOc1cc(-c2sc(Nc3cc(C)ccc3OC)n[n+]2-c2ccccc2)ccc1OC | 99.9% (inactive)
CN1CCN(c2cc3c(cc2F)c(=O)c(C(=O)O)cn3CCF)CC1 | 99.5% (inactive)
Cc1ccccc1C(=O)NN1CC(C(=O)OCc2ccc(Cl)c(Cl)c2)CC1=O (stereo unspecified) | 104% (inactive)
C/C(=N\NC(=O)c1ccco1)c1cc(Cl)sc1Cl | 92.5% (inactive)
CCc1ccc(OCCCC(=O)NCc2ccco2)cc1 | 110% (inactive)
COc1ccc(NC(=O)C(=O)NNC(=O)C(C)Oc2ccc(Cl)cc2Cl)cc1 (stereo unspecified) | 92.2% (inactive)
O=C(COc1ccc([N+](=O)[O-])cc1)NNC(=O)c1cccs1 | 112% (inactive)
CCCOC(=O)c1ccc(OC(=O)c2ccco2)cc1 | 94.4% (inactive)
COc1ccc(OCCOC(=O)c2cccs2)cc1 | 99.2% (inactive)
COc1ccc(OCCC(=O)OCC(=O)Nc2ccc(Br)cc2)cc1 | 104% (inactive)
CC(C(=O)OCC(=O)c1ccccc1)N1C(=O)C2C3CCC(C3)C2C1=O (stereo unspecified) | 98.4% (inactive)
COc1cccc(C(=O)OCC(=O)c2ccc(Br)s2)c1OC | 108% (inactive)
COc1ccccc1C1=Nn2c(nnc2C2CCCCC2)SC1 | 97.1% (inactive)
c1nc2n(n1)C1=C(CCCC1)C1(CCCCC1)N2 | 104% (inactive)
O=C(Nc1ccc(Cl)cc1Cl)c1cccc(N2C(=O)C=CC2=O)c1 | 105% (inactive)
O=c1c2cc(Cl)ccc2oc2nc3n(c(=O)c12)CCCS3 | 94.8% (inactive)

SMILES | viability
CCCc1nnc(NC(=O)c2cc3ccccc3oc2=O)s1 | 102% (inactive)
COCc1[nH]nc2c1C(c1sccc1C)C(C#N)=C(N)O2 (stereo unspecified) | 90.7% (inactive)
CCc1ccc(OCC(=O)c2c(O)c3ccccc3oc2=O)cc1 | 110% (inactive)
O=C(CCC1CCCCC1)NCc1cccs1 | 107% (inactive)
COc1cc(/C=N/Nc2cccc3cccnc23)cc(OC)c1O | 88.8% (inactive)
C/C(O)=C\c1nc2ccccc2oc1=O | 83.7% (inactive)
COc1ccc(/C=C/c2nc3ccccc3c(=O)o2)cc1 | 93.3% (inactive)
Oc1cc(NCc2cccnc2)ccc1-c1nc2ccccc2o1 | 70.9% (inactive)
CC(=O)c1ccc(-c2nnc(CCC(=O)N(C)Cc3cccc4cnccc34)o2)s1 | 103% (inactive)
c1coc(CNc2nc(N3CCCCC3)nc3ccccc23)c1 | 82.4% (inactive)
O=[N+]([O-])c1ccc(CSc2nnc(-c3cccnc3)o2)cc1 | 96.4% (inactive)
CC1CCN(C(=O)COC(=O)CCc2c[nH]c3ccccc23)CC1 | 87.8% (inactive)
Cc1ccc(N=N/C(=C\O)C(=O)c2ccncc2)cc1 | 101% (inactive)
CCOC(=O)Nc1cccc(OCC(=O)Nc2ccc(OC)cc2OC)c1 | 92.2% (inactive)
O=C(Nc1ncc([N+](=O)[O-])s1)c1ccc2c(c1)OCO2 | 72.5% (inactive)
Cc1ccc(NC(=O)COC(=O)C2=COCCO2)c([N+](=O)[O-])c1 | 97.8% (inactive)
O=C(Nc1nccs1)c1ccc2ccccc2c1 | 90.7% (inactive)
O=C(COC(=O)c1cc(Br)ccc1O)Nc1ccc2c(c1)OCO2 | 105% (inactive)
COc1ccc2nc(/N=C(\N)NC(=O)C(C)(C)C)nc(C)c2c1 | 84.7% (inactive)
COc1ccc(Nc2ccccc2N)cc1 | 70.4% (inactive)
Cc1cccc(NC(=O)c2cc3ccccc3oc2=O)c1 | 75.2% (inactive)
CCc1ccc(N2C(=O)NC(=O)/C(=C\C=C\c3ccco3)C2=O)cc1 | 95% (inactive)
O=C(COc1ccc2ccccc2c1)NNC(=O)c1cccs1 | 106% (inactive)
CCc1c(C)c2ccc(OCC(=O)OC)cc2oc1=O | 99.3% (inactive)
O=C(O/N=C/c1ccc2c(c1)OCO2)c1ccc([N+](=O)[O-])cc1 | 95% (inactive)

SMILES | viability
CCC(=O)Nc1ccc(C(=O)NNC(=O)c2cc([N+](=O)[O-])cc([N+](=O)[O-])c2)cc1 | 91.2% (inactive)
c1ccc(OCc2nnc3sc(-c4cccs4)nn23)cc1 | 91% (inactive)
CCOC(=O)c1cc([N+](=O)[O-])c([N+](=O)[O-])cc1NC(C)=O | 88% (inactive)
O=C(c1ccc([N+](=O)[O-])o1)N1CCN(c2nc3ccc(F)cc3s2)CC1 | 99.2% (inactive)
COc1cc2c(cc1OC)CN(C(=O)c1ccc([N+](=O)[O-])o1)CC2 | 72% (inactive)
CC1(CCc2ccc3c(c2)OCO3)NC(=O)c2ccccc2N1 (stereo unspecified) | 99.9% (inactive)
COc1ccccc1-c1nnc(-c2ccc(C)cc2)o1 | 92.6% (inactive)
COc1ccccc1-c1cc(SC)c(C#N)c(=O)o1 | 84.8% (inactive)
CCc1ccc(NC(=O)CCc2ccc(C)o2)cc1 | 101% (inactive)
O=S(=O)(NCc1cccnc1)c1ccc(Cl)c(Cl)c1Cl | 92.2% (inactive)
Cc1ccccc1OCCNc1cc(N2CC(C)NC(C)C2)ccc1[N+](=O)[O-] (stereo unspecified) | 83.2% (inactive)
CC1CCCN(CCCOc2ccc([N+](=O)[O-])cc2)C1 (stereo unspecified) | 104% (inactive)
S=c1[nH]c2ccccc2o1 | 97.2% (inactive)
CCOc1ccc(OC(=O)c2ccc3c(=O)n4c(nc3c2)CCC4)cc1 | 100% (inactive)
O=Cc1c(NCc2ccco2)nc2ccccn2c1=O | 97.9% (inactive)
CC(C)Oc1ccc(CNC(=O)Oc2ccccc2)cc1 | 90.1% (inactive)
CCCOc1ccc(N2CC(C(=O)Nc3ccccc3F)CC2=O)cc1 (stereo unspecified) | 101% (inactive)
CCOC(=O)Cn1c2ccc(F)cc2c2nc(C)sc21 | 108% (inactive)
Cc1cccc(NC(=O)c2cc3ccccc3o2)c1 | 96.6% (inactive)
CC(C)(C)NC(=O)C(=O)NNC(=O)c1ccc(C(C)(C)C)cc1 | 83.8% (inactive)
CCOC(=O)c1nc2sc3c(c2c(=O)[nH]1)CCC(C)C3 (stereo unspecified) | 100% (inactive)
O=C(CCN1C(=O)S/C(=C\c2ccc(F)cc2)C1=O)Nc1ccc(C(=O)O)c(O)c1 | 91.7% (inactive)
COc1ccc(OCC(=O)Nc2ccc(N3CCN(C(=O)c4ccco4)CC3)cc2)cc1 | 112% (inactive)
CC(=O)c1cccc(NC(=O)C2COc3ccccc3O2)c1 (stereo unspecified) | 101% (inactive)
Cc1ccc(CNCc2cc(Cl)ccc2O)cc1 | 90% (inactive)

SMILES | viability
O=C(CCCOc1ccccc1)OCn1nnc2ccccc2c1=O | 101% (inactive)
O=C(NCc1ccccc1)c1cc2ccccc2oc1=O | 104% (inactive)
CCC/C(=N\NC(=O)c1ccco1)c1ccc(Cl)s1 | 82.4% (inactive)
O=C(Nc1nccs1)c1ccc(Br)cc1 | 96.5% (inactive)
C/C(=C\C(=O)c1ccc(Br)cc1)NNC(=O)c1ccccc1 | 77.2% (inactive)
COc1cc(C=O)ccc1OCCCCOc1ccccc1[N+](=O)[O-] | 98.1% (inactive)
CCOC(=O)c1cc(-c2c(Cl)cccc2Cl)no1 | 109% (inactive)
O=C(O)c1ccc(CN2C(=O)CSC2=S)cc1 | 92.6% (inactive)
c1ccc(Cn2c(SCCN3CCOCC3)nnc2-c2cccnc2)cc1 | 92.9% (inactive)
COc1ccc(CN=C2NN=C(c3ccc(Cl)cc3)CS2)cc1 | 86.2% (inactive)
O=C(O)CCCCCN1C(=O)CSC1=S | 94.7% (inactive)
O=C1NC(Cc2c[nH]c3ccccc23)C(=O)N1CCOc1ccccc1 (stereo unspecified) | 91.7% (inactive)
CCOc1ccc(/C=N/OCC(=O)Nc2ccc3c(c2)OCO3)cc1 | 113% (inactive)
COc1cccc(OCC(=O)NNC(=O)c2cccs2)c1 | 90.7% (inactive)
CCC(=O)N/N=C/c1ccc(-c2ccc(Cl)cc2)o1 | 75.8% (inactive)
Cc1ccc(CO/N=C/c2c(O)cc(C)oc2=O)cc1 | 105% (inactive)
Cc1ccc(NC(=O)C2COc3ccccc3O2)nc1 (stereo unspecified) | 107% (inactive)
O=C1NC(=S)S/C1=C\c1ccc(SCc2ccco2)o1 | 74.8% (inactive)
O=C(C/C=N\OCc1ccc([N+](=O)[O-])cc1)Nc1ccccc1 | 104% (inactive)
C/C(=N\Nc1nc2ccccc2[nH]1)c1ccc(N2CCOCC2)cc1 | 80.6% (inactive)
CCCc1cc(=O)n2[nH]c(C)c(-c3ccccc3)c2n1 | 103% (inactive)

Reference: PubChem BioAssay AID492998 (Southern Research Specialized Biocontainment Screening …, 2010)
